The subject of this assay is Human papillomavirus type 1a E7 protein (residues 1-88). As to the kind of experiment: HPV1a E7 small-molecule binders, primary screen, biochemical, small-molecule microarray, residues 1-88, 635 nm (AID 1129). Conditions: small-molecule microarray binding, fluorescence 635 nm; higher = more signal.
Regarding `CN1C(=O)C2C=CC(C(O)C#Cc3ccccc3)N(Nc3ccccc3)C2C1=O` (stereo not drawn), the composite z-score turned out to be 1.24. For `CN(C)c1ccc(C(O)C2C=CC3C(=O)N(c4ccccc4)C(=O)C3N2Nc2ccc([N+](=O)[O-])cc2)cc1` (stereo not drawn), the composite z-score came to 1.19. Consider `CN(C)C(=O)[C@@]1(Cc2ccccc2CN=[N+]=[N-])N=C(c2ccc(OCCCO)cc2)O[C@H]1c1ccccc1CN=[N+]=[N-]`, for which the composite z-score stood at 1.21. As to `O=C1OCC=C[C@H]2OC34C=CCN(Cn5nnc6ccccc65)C(=O)[C@H]3N(CCCO)C(=O)[C@@H]4[C@@H]12` (stereo partly drawn), the composite z-score is -0.603. As for `C[N+](C)(C)CCCCCCNC(=O)[C@H]1C[C@H]2C(=O)N[C@@H](Cc3ccccc3)C(=O)N2[C@H]1c1ccc(O)cc1`, the composite z-score was 0.0251. With `COCCOC(=O)N1C(=O)[C@@]2(c3cc(C#CCCO)ccc31)[C@H](C(=O)Nc1nc3ccccc3s1)[C@H]1C(=O)O[C@H](c3ccccc3)[C@H](c3ccccc3)N1[C@@H]2c1ccccc1OCCO` the figure was 1.2; with `COc1cc2c(cc1OC)CN(C(=O)[C@@H]1[C@H]3C(=O)O[C@H](c4ccccc4)[C@H](c4ccccc4)N3[C@H](c3ccc(OCCO)cc3)[C@@]13C(=O)Nc1ccc(C#CC4(O)CCCCCC4)cc13)CC2`, 1.18; with `COc1cc(CO)cc(I)c1O[C@H]1C=C(C(=O)NCCO)C[C@@H](NCc2ccc(F)cc2)[C@@H]1O`, 0.822. With `[N-]=[N+]=NCc1ccccc1C[C@@]1(C(=O)NCc2ccccc2)N=C(c2ccc(OCCCO)cc2)O[C@@H]1c1ccccc1N=[N+]=[N-]` the figure was 1.18. Then `O=C(CS)NCCCCCNC(=O)[C@@H]1C[C@@H]2C(=O)N3CCC[C@H]3C(=O)N2[C@@H]1c1cccc(OCCO)c1`, with 1.21; and `C=C(C)c1cc2c(c(CCCCCC)n1)[Si](C(C)C)(C(C)C)OC2`, with -1.15; and `CCCCC(O)C1C=CC2C(=O)N(c3ccccc3)C(=O)C2N1Nc1ccc(C(C)C)cc1` (stereo not drawn), with 1.22. The molecule `COCCOC(=O)N1C(=O)[C@@]2(c3cc(C#CC4=CCCCC4)ccc31)[C@H](c1ccc(OCCO)cc1)N1[C@H](c3ccccc3)[C@H](c3ccccc3)OC(=O)[C@H]1[C@@H]2C(=O)N1CCN(c2ncccn2)CC1` displayed a composite z-score of 1.15. Then `C=C(COC)/C(=C/C[C@H](OC(C)=O)c1ccc(OCCO)cc1)c1cc(C(=O)OC)ccc1OC`, with 1.07. Then `CC1CC/C=C\[C@H]2OC34C=CCN(c5ccc(Cl)cc5)C(=O)[C@H]3N(CCCCCO)C(=O)[C@]4(C)C2C(=O)O1` (stereo partly drawn), with -0.978; and `CN1C(=O)C2C=CC(C(O)c3cccc(O)c3)N(Nc3ccccc3)C2C1=O` (stereo not drawn), with 0.545; and `O=C1NC(=O)C2C1C=CC(C(O)c1c(F)cccc1Cl)N2Nc1ccc(Cl)cc1Cl` (stereo not drawn), with 1.2.

`COc1ccc([Si](C)(C)[C@@H]2[C@@H](CCO)O[C@]3(C(=O)N(Cc4ccc(N5CCCCC5=O)cc4)c4ccccc43)[C@H]2C)cc1` registered a composite z-score of 1.14.

With `C=CCC(OC(C)=O)[C@@H]1[C@@H](N(Cc2cc3ccccc3o2)C(=O)c2ccc(C)cc2)c2cc(OCCCO)ccc2N1C(=O)Cc1ccc(OC)cc1` (stereo partly drawn), the composite z-score is -0.454.

In turn, `CCOc1cc(C(O)C2C=CC3C(=O)N(C)C(=O)C3N2Nc2ccccc2)ccc1O` (stereo not drawn) displayed a composite z-score of 0.881. Then `O=C(CS)NCCCCCCNC(=O)[C@H]1C[C@H]2C(=O)N[C@@H](Cc3ccccc3)C(=O)N2[C@H]1c1ccc(O)cc1`, with 1.25; and `CC(c1ccccc1)C(O)C1C=CC2C(=O)N(c3ccccc3)C(=O)C2N1Nc1ccc([N+](=O)[O-])cc1` (stereo not drawn), with 1.25. With `COc1ccccc1CN1C(=O)c2ccccc2[C@@]2(Cc3ccccc3N(CC(F)(F)F)C2=O)[C@@H]1c1ccc(CO)cc1` the figure was 0.232; with `COC(=O)C(CC#Cc1ccc2c(c1)[C@]1(C(=O)N2)[C@H](C(=O)N2CCN(c3ncccn3)CC2)[C@H]2C(=O)O[C@H](c3ccccc3)[C@H](c3ccccc3)N2[C@@H]1c1ccc(OCCO)cc1)C(=O)OC`, 1.25; with `[N-]=[N+]=Nc1ccccc1[C@@H]1OC(c2ccc(OCCCO)cc2)=N[C@]1(Cc1ccccc1)C(=O)NCC(O)CO` (stereo partly drawn), 0.95.

As to `Cc1cc(C)c(C(O)C2C=CC3C(=O)NC(=O)C3N2Nc2ccc(Cl)cc2Cl)c(C)c1` (stereo not drawn), the composite z-score was 1.22. With `COC(=O)c1c2oc(c1C(=O)OC)C(=O)N(Cc1ccccc1)Cc1cn(nn1)C[C@H](Cc1ccccc1)NC(=O)N[C@H](CO)CC2` the figure was 0.848; with `C=CCNC(=O)[C@H]1[C@@H]2C(=O)O[C@@H](c3ccccc3)[C@@H](c3ccccc3)N2[C@@H](c2ccc(O)cc2)[C@]12C(=O)N(C(=O)OCCOC)c1ccccc12`, 1.24.

The values above are taken from PubChem BioAssay.
